Assay results as given in paper PMC10163288.
The list is a sample of the results. The true hit rate is not given.

B1: il2ra_site1_3nfp_sap_17_mot_HHH_b1_07644_af2_000000110_0001_40_57_H_._HEEHE_2706_0001_0000400054_0000001_0_0001_af2pred_0001_af2pred_1_swapped (protein)
chain: SSSSDALEFVEELAEKAFENNDKFQLRALYKLLREALEKTGNPEAEEVLEKVEELLRELQSSSSS
B2: il2ra_site2_2erj_sap_25_mot_ca9fcc9ace360711d783d1260e4fbff1_0001_1_af2_000000007_0001_15_32_H_._7f39e2d7389de0c2f60e905c27398b6a_0001_1_af2_0001_0000400011_000 … (protein)
chain: SSSSSYEERVEELLEEAEEAYREGDLHAVYRLAVEALHVASELGDQELIRLVAEFVEKISDSSSS
B3: il2ra_site1_2b5i_sap_16_mot_HHH_b1_01419_af2_000000080_0001_42_53_H_._HHH_b1_05266_af2_0001_0000100001_0000001_1_0001_af2pred_dldesign_0_af2pred (protein)
chain: SSSSSNQDEVYRLYKEALRLYKEGKREEAKKVLEEALKLAEKNKDEVAVKELKELLKRLESSSSS
B4: il2ra_site1_1z92_normal_mot_9b3351f2f66fbcc824ad33b4da01f8ef_0001_af2_000000012_0001_16_32_H_._HHH_b1_08171_0001_0000100006_0000001_0 (protein)
chain: SSSSSEEVLKKDLRFAVEARNPSSFRRLAELARRDLKEAGDEEALREFEEFVEELEQELGSSSSS
B5: il2ra_site1_1z92_normal_mot_HHH_b1_00893_000000159_0001_19_35_H_._43152d1d296b358565056a4a32fd9b81_0001_1_af2_0001_0000300029_0000001_0_af2pred_0001_af2pred_1_s … (protein)
chain: DDEELEEKLKEAAENRDVEKLEELLRELLELLGDPAVKFLLEFFERLLKRDEEDAVKNVLRFVSF
B6: il2ra_site1_2b5i_normal_mot_HHH_b1_06428_000000224_0001_1_17_H_._HHH_b1_02461_0001_0000700038_0000001_0_af2pred_dldesign_0_af2pred (protein)
chain: SSSSSSLAEARRLLLETEELLKAGKLEELAKLKKRIDALKAASDDPKVKKIADLINEALESSSSS
B7: il2ra_site2_2erj_normal_mot_c2bf78bdce995293a161f7082e24b401_0001_af2_000000082_0001_17_32_H_._HHH_b1_07868_0001_0000100001_0000001_0 (protein)
chain: SSSSSDEEEIRREVEELLEKVEEVPDLEEAYRLANEALRLASRLQDEELLRLILEVVQRHSSSSS
B8: il2ra_site2_3nfp_normal_mot_HHH_b1_05627_af2_000000038_0001_43_56_H_._HHH_b1_07199_af2_0001_0000600017_0000001_0 (protein)
chain: SSSSDKAEEYLRIALELLEEAIKAGDEESAKSILEVARLAAELHNDEEVEERLEELEELLSSSSS
B9: il2ra_site1_3nfp_normal_mot_HHH_b1_04049_af2_000000244_0001_42_55_H_._d1fb33ed66649044859e967e86ea168f_0001_af2_0001_0000200005_0000001_0 (protein)
chain: TKEKAIEDIIRALKQLPDPEVRELAEEAEELLENGDPEEALKVLKEAAKLLGDPVLEKLIEQYLT
B10: il2ra_site2_3nfp_sap_7_mot_HHH_b2_00746_000000285_0001_20_36_H_._HHH_b2_00413_af2_0001_0000200017_0000001_0_0001 (protein)
chain: SSSSDEVEELLREIRELLEEGDTYEAAQLLVRVSEIAAKLGDPELVKIVLELYKILKEKASSSSS
B11: il2ra_site2_3nfp_normal_mot_HHH_b1_05785_af2_000000002_0001_41_57_H_._HHH_b1_03527_af2_0001_0000800015_0000001_0 (protein)
chain: SSSSDEAEEYVKAALALLEEALEQGDEELFEKLARLIELAIEDLGNPELEERLEELKERGSSSSS
B12: il2ra_site2_2erj_sap_23_mot_ca9fcc9ace360711d783d1260e4fbff1_0001_1_af2_000000007_0001_15_32_H_._HHH_b2_04203_af2_0001_0000300022_0000001_0_0001 (protein)
chain: SSSDREEARVHFLAFRAMRLNNNGNPEEAQKVLEEAKEIAEENNNEELREWLEAMERTIKHSSSS
B13: il2ra_site2_3nfp_sap_18_mot_HHH_b1_07556_000000077_0001_42_55_H_._HHH_b2_07201_0001_0000400029_0000001_0_0001 (protein)
chain: SSSSDEEEEVKRSLEYLKAVAKLHNDEELQEVIEEAERILEEDNDPEKAAEALSEIALKLASSSS
B14: il2ra_site1_2b5i_sap_7_mot_HHH_b1_05947_000000126_0001_42_56_H_._HHH_b1_05810_af2_0001_0000100008_0000001_1_0001_af2pred_0001_af2pred (protein)
chain: SSSSSEEEQRAFELYHEASRAFSNGDKERARELLEEAIELAEEAGDPKIKRELEQFLEMLSSSSS
B15: il2ra_site1_3nfp_sap_21_mot_HHH_b2_04910_af2_000000236_0001_1_18_H_._4946fae19574d7b03d9e348227509a78_0001_0001_0000300023_0000001_0_0001_af2pred_0001_af2pred (protein)
chain: SSSDEREVHKLLKEALEAALKGNPEEARELLEEAERLAKELNNPRAEHTVEKALKSFERARSSSS
B16: il2ra_site2_2erj_normal_mot_76e6e8f7232a9e65eeaab5ff8ecb4c96_0001_000000242_0001_17_31_H_._HHH_eva_0320_af2_0001_0000500007_0000001_1 (protein)
chain: SSTEEEEVRRVVEEAEELIKRGDLEEAEEVLSEAFTLVYELGDEELVILILELAHELVRLLAKSS
B17: il2ra_site2_2erj_normal_mot_af86707857d369f3e1d85dcabc5f9321_0001_000000201_0001_14_29_H_._HHH_b1_07617_0001_0001000035_0000001_1_af2pred_0001_af2pred (protein)
chain: SSSSDEEEQIERLLREARELLEEGDPERAREVVWEAAQLAAESDNEELLKEILELLREIHGSSSS
B18: il2ra_site1_2b5i_normal_mot_HHH_b1_00432_000000039_0001_1_18_H_._HHH_b1_02735_0001_0000300013_0000001_0_af2pred_dldesign_0_af2pred (protein)
chain: SSSSSSDEEIEAAEDLALQALKEKDKEKRKELLEEALRLAQKGKDAKLVAQIQELLERLKSSSSS
B19: il2ra_site2_3nfp_normal_mot_HHH_b2_04451_000000238_0001_21_37_H_._HHH_b2_00723_af2_0001_0000500044_0000001_0 (protein)
chain: SSSSDLEEEVERLIEEVERLLEEGDKHEAAQLLLEATKLVAELNNEELARILLELFELLQKSSSS
B20: il2ra_site1_3nfp_sap_8_mot_d8099cd8ef6a59b9c03de2010570d688_0001_af2_000000259_0001_37_51_H_._HHH_b2_05910_0001_0000100005_0000001_0_0001 (protein)
chain: SAEEFVKRAKELVPPELQELLERALELALKRQDPKLARLLIKAVAAIQQGDPEKAEEVLKELEER
B21: il2ra_site1_2b5i_normal_mot_HHH_b1_08745_af2_000000166_0001_39_57_H_._HHH_b1_05884_0001_0000600032_0000001_0_af2pred_dldesign_0_af2pred (protein)
chain: SSSSSPEIQKLREMFEEADRLFKAGKYEEAKELLEKALKLAKELGANLELRIIQSALEQLESSSS
B22: il2ra_site1_2b5i_sap_15_mot_1dae16775e8f4074d71d019417416b97_0001_af2_000000275_0001_1_12_H_._HHH_b2_07869_0001_0000400013_0000001_1_0001_af2pred_0001_af2pred_1 (protein)
chain: SSSSTDVAREVFRLLEEADRLARNGNPEEAEKLLREAEELAEENGNRALLKFVRAALRALSSSSS
B23: il2ra_site1_2b5i_sap_9_mot_HHH_b2_07540_af2_000000089_0001_1_16_H_._HHH_b1_01333_af2_0001_0000100003_0000001_0_0001_af2pred_0001_af2pred (protein)
chain: SSSSSSEELLELLREADELFKNGNPEEAEKVLERAEELAERNGTKSMLRSVRSMLELLRESSSSS
B24: il2ra_site1_3nfp_sap_6_mot_HHH_b2_06502_000000163_0001_42_55_H_._HEEHE_0113_0001_0000200018_0000001_0_0001 (protein)
chain: SSSSSNDEAWRLLREAYEEFKKAKSREEMRELLEEAERLARELGDERLLRDIEKWLEQMKSSSSS

What follows are binders tested against il2ra, P01589 (assay: yeast display titration).
il2ra, P01589, sequence (P01589 whole entry): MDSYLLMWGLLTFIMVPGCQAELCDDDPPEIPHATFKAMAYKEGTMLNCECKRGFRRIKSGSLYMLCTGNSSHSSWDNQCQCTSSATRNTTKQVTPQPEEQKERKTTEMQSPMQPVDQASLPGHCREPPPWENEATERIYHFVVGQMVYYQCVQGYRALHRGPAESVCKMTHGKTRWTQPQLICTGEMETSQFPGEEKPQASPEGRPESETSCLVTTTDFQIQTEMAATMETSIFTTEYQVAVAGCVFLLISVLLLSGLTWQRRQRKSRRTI

Apparent Kd, inactive:
B1 no binding seen
B2 no binding seen
B3 no binding seen
B4 > 1500 nM
B5 > 2780 nM
B6 no binding seen
B7 no binding seen
B8 no binding seen
B9 no binding seen
B10 no binding seen
B11 no binding seen
B12 no binding seen
B13 no binding seen
B14 no binding seen
B15 no binding seen
B16 no binding seen
B17 no binding seen
B18 no binding seen
B19 no binding seen
B20 no binding seen
B21 no binding seen
B22 no binding seen
B23 no binding seen
B24 no binding seen
